The full ranking holds about 16,000 sequences; the median of “Z-score” is about -0.37, and the highest 2% start at about 3.2. The entries come from a sample that favours the highest values as a whole.
These sequences were tested on RBM10 RRM1-ZnF (GST-tagged construct) (assay: RNAcompete 7-mer binding Z-score; higher = stronger binding preference).
Method: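 RNAcompete: 20 pmol GST-tagged RBM10 RNA-binding constructs were incubated with a designed RNA pool of about 241,000 sequences up to 41 nt (1.5 nmol) on glutathione beads for 30 min at 4 °C and washed. Bound RNAs were identified by microarray hybridisation. Each RNA 7-mer is scored by a one-sided Z-score of its enrichment, computed over probes that contain the 7-mer within longer pool sequences.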

Sequence | RNAcompete 7-mer binding Z-score
UAAGGGC | 1.49
UUAGGGG | 2.4
GUUGAGC | 0.706
GGUGGAG | 4.02
GCUUGUC | -0.665
AUAUCCU | -0.789
AAAUGGC | 1.05
UCUAAGG | -0.00896
UUUGACC | -0.88
CUAUGGG | 1.13
CGGGGUA | 3.2
UCGGGUG | 2.34
AAAUUCA | -0.668
GUGGAGU | 2.67
GACUAUA | -0.542
AACCAUC | -0.763
GGGUGCG | 2.96
GGGUAGA | 3.74
CUGGGGG | 2.28
UGUUGAG | 0.716
UGCGAUA | -0.223
AUUGGGA | 2.83
UAGGGUG | 4.81
GGGUGGG | 4.82

Sequence | RNAcompete 7-mer binding Z-score
CGUGCGG | 1.09
UAUGGGU | 2.81
GACUAAC | -0.626
AAGAAGG | 3.54
AUCCCGG | -0.513
GGAAUGG | 4.85
CUGGGUA | 2.13
CGUCCCG | -0.594
AGGAUUG | 1.5
GGAACGG | 4.07
GGCGGGC | 2.11
GAAGUGU | 1.08
GGAGUGG | 4.84
CAGGGAG | 2.8
GGGUGAG | 4.36
AUUGGGG | 3.01
GGGGGGU | 3.81
AAUGGGU | 3.89
UCGGGAA | 1.33
GAACGGG | 4.25
CCAGACC | -0.642
AUCUACA | -0.568
AAGGGAC | 3.18
GAGGGUG | 3.75

Sequence | RNAcompete 7-mer binding Z-score
UGGCGGU | 1.49
GAAGGCU | 0.621
CUACAAC | -0.668
GGGGGAA | 3.15
UUCCCGC | -0.759
GAUGGUA | 2.28
UAGGGCU | 1.42
AAGGUGU | 2.55
UUGAGGA | 1.14
AAGGUGA | 3.66
UUACUAC | -0.707
CUGGGAA | 1.47
GCCCGCC | -0.132
AAUGGCU | 0.303
ACGGGGU | 4.07
UAUGUGA | 0.118
AGGAGGC | 1.37
CCCUGUG | -0.327
AUGUCCG | -0.626
CGUAAAG | -0.116
GUUUGGG | 3.59
GGCUCAU | -0.318
ACGGGAU | 2.02
GGAUUGU | 1.22

Sequence | RNAcompete 7-mer binding Z-score
CUGAGGG | 1.81
UAGGAGA | 1.94
GACAGCC | -0.539
UUGGUCA | 0.0788
UGGAUAA | 1.15
GUGUGGU | 2.39
GUCCAUU | -0.818
UUGGGUC | 1.04
GCAGGGG | 3.32
UUUUGAU | -0.629
CAAGGGA | 2.42
GCGUUUG | 0.131
GGGCGGU | 2.28
UUAGAAU | -0.152
CAUAACA | -0.444
GUAUCUC | -0.594
AUACAGU | -0.00571
GAAAAAG | 1.49
GGGGCGG | 2.7
AAGAGCG | 0.836
CUGUUCU | -0.847
CAGGAGA | 1.93

Source: the supplement of paper PMC5499739
